Assay results as given in PubChem BioAssay AID485344 (National Center for Advancing Translational Sciences (NCATS), 2010).
About 6,900 (2%) of roughly 340,000 compounds were called active. Only a selection was taken, and actives are over-represented in it overall. Unmarked numbers belong to inactive results. Rule as the data show it: active = inhibition above about 30%; inactive = below that, where a call was filed.

These compounds were tested against D(2) dopamine receptor (Homo sapiens) (UniProt P14416) (assay: HTS Assay for Allosteric Antagonists of the Human D2 Dopamine Receptor: Primary Screen for Antagonists). Conditions: HEK293 TREx D2 cells, calcium flux, dopamine EC80; at 10 µM; hits give high values.
Sequence of D(2) dopamine receptor (Homo sapiens) (P14416 whole entry, looked up): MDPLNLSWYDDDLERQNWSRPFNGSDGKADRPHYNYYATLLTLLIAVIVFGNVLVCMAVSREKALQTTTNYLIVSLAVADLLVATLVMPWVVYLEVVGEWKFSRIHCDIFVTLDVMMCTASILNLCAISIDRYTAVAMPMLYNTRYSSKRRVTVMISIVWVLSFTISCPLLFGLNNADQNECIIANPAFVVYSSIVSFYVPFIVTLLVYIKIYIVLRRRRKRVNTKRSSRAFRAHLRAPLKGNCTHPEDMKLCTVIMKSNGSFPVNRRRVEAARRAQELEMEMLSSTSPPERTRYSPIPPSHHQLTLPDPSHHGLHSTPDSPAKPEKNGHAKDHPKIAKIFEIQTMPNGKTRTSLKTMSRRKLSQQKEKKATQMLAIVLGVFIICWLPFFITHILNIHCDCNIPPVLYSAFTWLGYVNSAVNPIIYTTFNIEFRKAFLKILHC
Procedure, shortened: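 Read-out: kinetic calcium fluorescence (1 cycle/s) in inducible HEK293 T-REx D2 cells after an EC80 dopamine addition that followed 180 s compound preincubation. Loss of the dopamine response indicates antagonism.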
Also: 0% is about no effect.

Compared with `COC(=O)C1=CO[C@@H](O[C@@H]2O[C@H](CO)[C@@H](O)[C@H](O)[C@H]2O)C2C1C[C@H](O)[C@@H]2C` (stereo partly specified), `CC1CC1C(=O)OCC(=O)Nc1cccc(F)c1` (stereo unspecified) is higher in inhibition: -6.47% for the first, 17.3% for the second.

First: COc1ccc(-n2c(SCC(=O)NCc3ccco3)nnc2-c2c[nH]c3ccccc23)cc1
Second: COc1ccc(-n2nnnc2SCC(=O)NCc2cccs2)cc1
The inhibition of the first is lower: -8.02% for the first, -2.89% for the second.

Compared with `CN1CCN(S(=O)(=O)c2cccc(C(=O)Nc3sccc3C#N)c2)CC1`, `COc1cc2c(cc1OC)CN(C(C)C(=O)Nc1cccc(S(=O)(=O)N3CCOCC3)c1)CC2` (stereo unspecified) is higher in inhibition: 0.535% for the first, 15.6% for the second.

Going from `CN(C)C(=O)c1ccc(NC(=O)COC(=O)c2cc3c(s2)CCCCC3)cc1` to `COc1ccccc1/C=C/C(=O)OCC(=O)NC1CCCCCC1`, the inhibition falls from -7.26% to -12.9%.

First: COc1ccc(-c2c(C#Cc3ccccc3)c3ccccc3n2C)cc1
Second: COc1ccc(-c2nc3ccccc3c(=O)n2CCc2ccc(O)cc2)cc1
The inhibition of the first is higher: 9.11% for the first, -13.4% for the second.

Going from `CCCc1[nH]nc2c1C(c1ccc(OC)c(Cn3nc(C)c(Br)c3C)c1)C(C#N)=C(N)O2` (stereo unspecified) to `CCOc1c(OC)cc(C2C(C#N)=C(N)Oc3n[nH]c(-c4ccncc4)c32)cc1OC` (stereo unspecified), the inhibition rises from -23.9% to -9.43%.

Compared with `CCN(CC(=O)Nc1ccccc1C(=O)NC1CC1)Cc1cccs1`, `Cc1ccsc1C(C(=O)NC1CCCCC1)N(C(=O)Cc1cccs1)C1CC1` (stereo unspecified) is higher in inhibition: 0.568% for the first, 2.03% for the second.

Compared with `Cc1cc(C)c(C#N)c(SCC(=O)N(CC(C)C)C2CCS(=O)(=O)C2)n1` (stereo unspecified), `COC(=O)c1sc(NC(=O)COC(=O)C2CCC2)c(C(=O)OC)c1C` is lower in inhibition: 6.67% for the first, 3.68% for the second.

First: CC(=O)N(CC1CCCO1)C1(C(=O)NC2CCCC2)CCCCC1 (stereo unspecified)
Second: CCOc1ccc(C(C)=O)cc1COC(=O)CN1C(=O)NC2(CCCC2)C1=O
The inhibition of the first is lower: -1.19% for the first, 5.14% for the second.

Compared with `COc1ccc(N(CCC(=O)NCCc2ccccc2)S(=O)(=O)c2ccc(C)cc2C)cc1`, `CC(C)c1ccc(C(=O)NCCCc2ccccc2)cc1` is lower in inhibition: -18.2% for the first, -23.5% for the second.

Compared with `COc1ccc(CC(=O)Nc2c3c(nn2-c2cccc(Cl)c2)CS(=O)C3)cc1` (stereo unspecified), `COc1cccc(N2CC(NS(=O)(=O)c3ccc(Cl)cc3)CC2=O)c1` (stereo unspecified) is higher in inhibition: -9.37% for the first, 12% for the second.

Compared with `CC(C)C(=O)Nc1c2c(nn1-c1ccccc1)CSC2`, `CC(Sc1ncnc2c1cnn2-c1ccccc1)C(=O)Nc1ccc(N2CCOCC2)cc1` (stereo unspecified) is higher in inhibition: 7.83% for the first, 8.83% for the second.

First: O=c1ccc(S(=O)(=O)N2CCCC2)cn1Cc1nc(-c2ccccc2)no1
Second: CN1C(=O)/C(=C\c2ccc(-c3ccccc3)o2)SC1=S
The inhibition of the first is lower: 15.2% for the first, 16.2% for the second.

Going from `CCOc1ccccc1-c1nc(CN2CCC(C(=O)N3CCOCC3)CC2)c(C)o1` to `COc1ccc(-c2nc(CN3CCN(c4ncccn4)CC3)c(C)o2)cc1C`, the inhibition rises from -1.66% to 0.804%.

Going from `COc1ccccc1N1CCN(CC(=O)Nc2ccnn2C2CCCC2)CC1` to `COC(=O)c1ccc(Cc2ccccc2)o1`, the inhibition falls from 14.3% to -18.3%.

First: CC(=O)NC12CC3CC(C1)CC(C(=O)N1CCN(S(=O)(=O)c4cccs4)CC1)(C3)C2
Second: CN1CCN(/N=C/c2ccc(-c3ccc([N+](=O)[O-])cc3)o2)CC1
The inhibition of the first is lower: -3.14% for the first, 11.1% for the second.

First: O=C1c2ccccc2C(=O)N1CCC#Cc1ccc2cc(C3(O)CCCCC3)oc(=O)c2c1
Second: O=C(CNS(=O)(=O)c1ccc2ccccc2c1)Nc1ccc(F)c(F)c1F
The inhibition of the first is lower: -4.36% for the first, 6.19% for the second.

Compared with `O=C(CCc1ccccc1)NNC(=O)c1ccc(Br)cc1`, `COC(=O)c1ccc(CSc2nnc(N)s2)o1` is lower in inhibition: -5.25% for the first, -17.4% for the second.

With `COc1ccc(-n2c(SCC(=O)NCc3cccs3)nnc2-c2ccoc2C)cc1` the inhibition was 42.5% (active).
For `COc1ccc(CCNCc2c(-c3ccccc3)n(C)c3ccccc23)cc1`, the inhibition was 45.6% (active).
For `COc1ccc(C2C(C#N)=C(N)Oc3n[nH]c(C)c32)cc1CN1CCN(c2ccc(F)cc2)CC1` (stereo unspecified), the inhibition was 53.9% (active).
In the case of `O=C(Cc1cccs1)N(CC1CCCO1)C1(C(=O)NC2CCCCC2)CCCCC1` (stereo unspecified), the inhibition is reported as 34% (active).
`CC(Oc1ccccc1)C(=O)Nc1c2c(nn1-c1ccccc1)CS(=O)C2` (stereo unspecified) was tested, and the inhibition was 30.2% (active).
For `COc1ccc(F)c(-c2nc(CN3CCC(c4ccccc4)CC3)c(C)o2)c1`, the inhibition was 93.5% (active).
In the case of `NS(=O)(=O)c1ccc(-c2ccc(/C=C3\SC(=O)NC3=O)o2)cc1`, the inhibition is reported as 47.3% (active).
In the case of `CC(C)=CCC/C(C)=C/C(=O)O`, the inhibition is reported as 55.4% (active).
For `O=C(CCNC(=O)c1ccc(Br)cc1)NCCCc1ccccc1`, the inhibition was 34.2% (active).
With `COC(=O)c1ccc(CSc2ccccc2C)o1` the inhibition was 34.1% (active).
